Reference: PubChem BioAssay

Experiment: probe aNOTCH3 binding on compound microarray – biochemical, small-molecule microarray, 635/667 nm fluorescence, primary screen (AID 1120);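 also: probe is a biotin-tagged antibody raised against NOTCH3 rather than NOTCH3 protein; score merges spot fluorescence near 667 nm with spot signal to noise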
Conditions: higher = more signal
`C=CCc1cccc([C@@H]2[C@@H](C)CC[C@H]3C(=O)N4[C@H](c5cccc(CC=C)c5)[C@@H](C)CC[C@H]4C(=O)N23)c1` showed a composite z-score of 0.0827.
Compound `CCCCCCc1nc(C2CC2)c(C)c2c1[Si](C(C)C)(C(C)C)OC2` has a composite z-score of -0.0647.
With `CC(C)(C)OC(=O)CC[C@]1(C(=O)NCCN2CCOCC2)N=C(c2ccc(OCCCO)cc2)O[C@H]1c1ccccc1CN=[N+]=[N-]` the composite z-score was 0.145.
Work on `CCOC(=O)C[C@H]1[C@H](OC(=O)c2ccccc2-c2ccccc2)[C@@H](NC(=O)c2ccc(-c3ccccc3)cc2)c2cc(OCCCO)ccc2N1C(=O)Cc1ccc(OC)cc1` yielded a composite z-score of 0.0193.
`C=CCN1C(=O)[C@@]2(Cc3ccccc3)N=C(c3ccc(OCCCO)cc3)O[C@H]2c2ccccc21` gave a composite z-score of 0.0635.
`C=CCC(OC(C)=O)[C@@H]1[C@@H](N(Cc2cc3ccccc3o2)C(=O)c2ccc(C)cc2)c2cc(OCCCO)ccc2N1C(=O)c1ccc2ccccc2n1` (stereo partly specified) gave a composite z-score of -0.0984.
`C=C(C(=O)CC[C@H](OC(=O)c1ccccc1-c1ccccc1C(=O)O)c1ccc(CO)o1)C(C)C` gave a composite z-score of -0.068.
`O=C(CS)NCCCCCNC(=O)[C@H]1C[C@H]2C(=O)N3CCC[C@H]3C(=O)N2[C@H]1c1ccc(O)cc1` showed a composite z-score of -0.229.
For `N#Cc1ccc(NN2C(C(O)CCc3ccccc3)C=CC3C(=O)N(c4ccccc4)C(=O)C32)cc1` (stereo unspecified), the composite z-score was 0.123.
`O=[N+]([O-])c1ccc(C[n+]2ccc3ccc(O)cc3c2)o1` gave a composite z-score of 0.0736.
In the case of `Cc1ccc(S[C@]2(C(=O)NC(C)C)CC(=O)N(Cc3cc(C(F)(F)F)cc(C(F)(F)F)c3)[C@@H]2c2ccc(CO)cc2I)cc1`, the composite z-score is reported as -0.313.
Compound `COC(=O)[C@@]1(Cc2ccccc2N=[N+]=[N-])N=C(c2ccc(OCCCO)cc2)O[C@H]1c1ccccc1CN=[N+]=[N-]` has a composite z-score of -0.0699.
`O=C(NCc1ccccc1)c1ccc(Br)cc1[N+](=O)[O-]` showed a composite z-score of 0.116.
Compound `C=C(COC)/C(=C/C[C@H](OC(C)=O)c1ccc(OCCO)cc1)c1cnc2ccccc2c1` has a composite z-score of 0.196.
Work on `COc1cc2c(cc1OC)CN(C(=O)[C@H]1[C@@H]3C(=O)O[C@@H](c4ccccc4)[C@@H](c4ccccc4)N3[C@@H](c3ccccc3OCCO)[C@]13C(=O)Nc1ccc(C#CC4(O)CCCCCC4)cc13)CC2` yielded a composite z-score of -0.0043.
Compound `COCCOC(=O)N1C(=O)[C@@]2(c3cc(C#CCCO)ccc31)[C@H](c1ccc(O)cc1)N1[C@H](c3ccccc3)[C@H](c3ccccc3)OC(=O)[C@H]1[C@@H]2C(=O)Nc1nc2ccccc2s1` has a composite z-score of 0.272.
`CC[C@H]1C2=C3C(CC[C@H]4C(OC)OC[C@](C)([C@@H]34)N(C(=O)OC(C)(C)C)C2)C(CO)C1CO` (stereo partly specified) showed a composite z-score of 0.619.
`CN(C)C(=O)[C@@]1(Cc2ccccc2N=[N+]=[N-])N=C(c2ccc(OCCCO)cc2)O[C@H]1c1ccccc1CN=[N+]=[N-]` showed a composite z-score of 0.293.
Work on `CC(C)[C@H]1NC(=O)[C@@]23C(=O)N[C@@H](Cc4ccccc4)C2[C@H](C)[C@@]2(C)O[C@H]2C3/C=C/C/C=C\CNC(=O)[C@H](C)NC1=O` (stereo partly specified) yielded a composite z-score of -0.25.
With `O=C1c2ccccc2[C@](Cc2ccccc2I)(C(=O)NCc2ccccc2)[C@H](c2ccc(CO)cc2)N1Cc1ccccc1C(F)(F)F` the composite z-score was -0.253.
In the case of `O=C1c2ccccc2[C@](Cc2ccccc2I)(C(=O)NCC(F)(F)F)[C@H](c2ccc(CO)cc2)N1Cc1ccccc1C(F)(F)F`, the composite z-score is reported as -0.099.
With `CCC1=C2CN(Cc3ccccc3Br)[C@@H]([C@@H](O)Cc3ccccc3)C2C=CCC1` (stereo partly specified) the composite z-score was -0.0277.
In the case of `C=CCc1cccc([C@H]2N[C@H](C(=O)O)CC[C@@H]2C)c1`, the composite z-score is reported as -0.122.
`COC(=O)C1=CC(c2ccc(CO)cc2)=CC(c2cccs2)N(Cc2cccc(OC(F)(F)F)c2)C=C1C(=O)OC` (stereo unspecified) gave a composite z-score of 0.0979.
In the case of `C=C(CCCC)C(=O)CC[C@@H](OC(=O)c1cccnc1)c1cccc(OCCO)c1`, the composite z-score is reported as 0.0351.
With `CO[C@H]1COC(=O)[C@H](Cc2ccccc2)NC(=O)CC=C[C@@H](C)[C@H](OC)COC(=O)CC=C[C@@H]1C` the composite z-score was 0.0319.
In the case of `COCCOC(=O)N1C(=O)[C@@]2(c3cc(C#CCC(C(=O)OC)C(=O)OC)ccc31)[C@H](C(=O)N1CCN(c3ncccn3)CC1)[C@H]1C(=O)O[C@H](c3ccccc3)[C@H](c3ccccc3)N1[C@@H]2c1ccc(O)cc1`, the composite z-score is reported as -0.0343.
For `CCCC=C(CCC)[C@@H](NS(=O)(=O)c1cccc(C(F)(F)F)c1)c1ccc(C(=O)OC)cc1`, the composite z-score was 1.7.
`NC(=O)[C@H]1[C@@H]2C(=O)O[C@@H](c3ccccc3)[C@@H](c3ccccc3)N2[C@@H](c2ccc(O)cc2)[C@]12C(=O)Nc1ccc(C#CCCO)cc12` showed a composite z-score of -0.125.
In the case of `O=C(O)[C@@H]1Cc2c([nH]c3ccccc23)[C@@H](c2ccccc2)N1`, the composite z-score is reported as -0.082.
`COc1cc2c(cc1OC)CN(C(=O)[C@@H]1[C@H]3C(=O)O[C@H](c4ccccc4)[C@H](c4ccccc4)N3[C@H](c3ccccc3OCCO)[C@@]13C(=O)Nc1ccccc13)CC2` gave a composite z-score of 0.746.
`CCCC=C(CCC)[C@@H](NS(=O)(=O)c1ccc(-c2ccccc2)cc1)c1ccc(C(=O)OC)cc1` gave a composite z-score of -0.0846.
With `O=C/C=C/c1ccccc1Cl` the composite z-score was -0.0259.
With `[N-]=[N+]=NCc1ccccc1[C@H]1OC(c2ccc(OCCCO)cc2)=N[C@@]1(Cc1ccccc1N=[N+]=[N-])C(=O)NCc1ccccc1` the composite z-score was 0.286.
Compound `O=C1c2ccccc2[C@](Cc2ccccc2I)(C(=O)O)[C@H](c2ccc(CO)cc2)N1C1CCCCC1` has a composite z-score of 0.447.
`C=CCC(OC(C)=O)[C@@H]1[C@@H](N(Cc2cc3ccccc3o2)C(=O)Cc2ccc(F)cc2)c2cc(OCCCO)ccc2N1C(=O)c1ccc(-c2ccccc2)cc1` (stereo partly specified) gave a composite z-score of -0.0881.
